Results filed as inconclusive are left out. A number with no mark means an inactive call. Calls of active or inactive are those of the source. Calls come from the whole dose curve; as a rule, active = well fitted cell-killing curve with a large enough effect; inconclusive = small, poorly fitted or top-dose-only effect; inactive = flat fitted curve, though single readings scatter.
Columns and labels:
[1] = Cellular viability qHTS for adrenocortical cancer (ACC) cell line SW-13 (AID 1963989); settings: SW-13 ACC cells viability, CellTiter-Glo, 48 h; activity (max response): active compounds read low; note: nearly all actives have a fitted effect of over 65% in size;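 for activity (max response): cells grown in serum-free medium with ITS supplement; % is set by controls: 0 for no effect and ±100 for the full control effect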
How it was run: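 Viability was read as CellTiter-Glo luminescence after 48 h compound treatment (up to 46 uM final) of SW-13 cells grown serum-free; titration curves were fit with a four-parameter logistic model to give IC50 and efficacy.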

[2] = Cellular viability qHTS for adrenocortical cancer (ACC) cell line NCI-H295R (AID 1963990); note: nearly all actives have a fitted effect of over 60% in size
How it was run: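 CellTiter-Glo ATP luminescence, read 48 h after compound addition, measured viability of NCI-H295R adrenocortical cells grown serum-free with ITS. Final concentrations spanned up to 46 uM. Data normalized to DMSO and doxorubicin, fitted for IC50 and maximal response.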
Potency is the fitted concentration of half-maximal effect.

| Structure (SMILES) | Potency [1] | Potency [2] | activity (max response) [1] [%] |
| --- | --- | --- | --- |
| Nc1nc(Nc2ccc3c(c2)CC[C@@H](N2CCCC2)CC3)nn1-c1cc2c(nn1)-c1ccccc1CCC2 | 14.1 µM (active) | 10 µM (active) | – |
| CCCCc1nc(Cl)c(CO)n1Cc1ccc(-c2ccccc2-c2nn[nH]n2)cc1 | – | inactive | – |
| Cc1[nH]cnc1CN1CCc2c(c3ccccc3n2C)C1=O | – | inactive | 6.95 |
| Cc1cc(O)cc(C)c1Cl | – | inactive | 6.52 |
| CC[C@H](c1ccc(O)cc1)[C@@H](CC)c1ccc(O)cc1 | – | 2.59 µM (active) | – |
| CCS(=O)(=O)c1ccc2oc(-c3ccc4ccccc4c3)nc2c1 | – | inactive | 1.49 |
| C/C(=C\C(=O)Nc1ccccc1C(=O)O)c1ccc2ccccc2c1 | 12.6 µM (active) | 28.2 µM (active) | – |
| CCN(CC)CCOc1ccc(C(O)(Cc2ccc(Cl)cc2)c2ccc(C)cc2)cc1 (stereo not drawn) | 20.6 µM (active) | 16.4 µM (active) | – |
| O=C(CCCc1ccc2cccnc2n1)NCc1cc(-c2ccc(F)c(C(F)(F)F)c2)no1 | – | inactive | 1.37 |
| C[C@H](CS)C(=O)N1CCC[C@H]1C(=O)O | – | inactive | – |
| CCOC(=O)[C@H](CCc1ccccc1)N[C@@H](C)C(=O)N1Cc2cc(OC)c(OC)cc2C[C@H]1C(=O)O | – | inactive | – |
| CC(=O)[C@@]1(O)CC[C@H]2[C@@H]3CCC4=CC(=O)CC[C@]4(C)[C@H]3CC[C@@]21C | – | inactive | – |
| CC(=O)Nc1c(I)c(NC(C)=O)c(I)c(C(=O)O)c1I | – | inactive | 2.04 |
| COc1ncc(Nc2ncc(C(C)N3CCN(S(C)(=O)=O)CC3)cc2-c2nc(C)nc(N)n2)cc1F (stereo not drawn) | – | inactive | -11.9 |

Source: PubChem BioAssay (NCATS)
